Assay outcomes deposited in PubChem by National Center for Advancing Translational Sciences (NCATS).
In the library only some 0.63% were active in any assay of this set; here they are far more common.
TCR activator – activates T cell receptor signaling; primary human leukocytes, anti-CD3, IL-2 HTRF, 48 h; Potency, µM (titrated, usually from 9.22 µM), for inactives: at the highest dose activation of IL-2 secretion, hits mostly activators; 330,000 tested, under 10 active; AID 504894; active means well fitted activation curve with a large enough effect; inconclusive means small, poorly fitted or top-dose-only effect, or another doubt; inactive means no such curve, though single readings can be large or run the other way; further: % of control where 0% means no effect
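Using a-CD3 beads without co-stimulation, primary human leukocytes were exposed to compounds for 48 hr. An HTRF IL-2 kit measured the cytokine, with europium-to-d2 energy transfer producing emission at 665nm upon 320nm excitation.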
gsp agonist – activates gsp, the McCune-Albright syndrome mutation; gsp mutant cells, cAMP HTRF, 30 min; Potency, µM (top dose mostly 76.9 µM), without a hit: top-dose activation (cAMP increase), usual class: activators; hit rate 0.13% among 340,000; active means well fitted activation curve with a large enough effect; inconclusive means small, poorly fitted or top-dose-only effect, or another doubt; inactive means no such curve, though single readings can be large or run the other way; cell line not stated here;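 further: phosphodiesterase inhibitor Ro 20-1724 added with compounds to block cAMP breakdown; potency means the concentration at half of the fitted maximal effect; nearly all actives have a fitted effect of over 60% in size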
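Cells in DMEM/10% FBS with G418 were pretreated with compounds in DMSO plus […] (300 uM stock) for 30 min at 37C. cAMP was measured by HTRF (cAMP-d2 plus anti-cAMP antibody-K) after 30 min at room temperature.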
gsp antag – antagonizes gsp, the McCune-Albright syndrome mutation. hit rate 0.4% among 340,000. Potency, µM (doses to about 76.9 µM), for inactives: top-dose activity change, negative = inhibition, usual class: inhibitors. gsp-mutant cells, cAMP HTRF, 30 min; calls by dose curve; cell line not stated here;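 further: intracellular cAMP measured with PDE inhibitor Ro 20-1724 present during compound exposure; potency means the concentration at half of the fitted maximal effect; on the % scale 0 is the no-effect control and ±100 the full control effect; nearly all actives have a fitted effect of over 65% in size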
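HTRF cAMP measurement after 30 min RT detection following 30 min, 37C compound treatment alongside […] (added as 300 uM solution) in G418-selected cells seeded at 2000/well and grown 16–24 h.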
Pin1 inh – human Pin1 inhibition; Pin1 FP peptide displacement, HiFluor488, 10 min; Potency, µM (doses to about 115 µM), for inactives: top-dose activity, negative = inhibition, hits mostly inhibitors; hit rate 0.009% among 390,000; AID 504891; active means well fitted inhibition curve with a large enough effect in the polarisation, with a control signal flat, not every such curve was filed as active; inconclusive means small, poorly fitted or top-dose-only effect, or effect the other way, or a change in a side signal; inactive means no such curve, though single readings can be large or run the other way; the % refers to the polarisation; further: potency means the concentration at half of the fitted maximal effect; on the % scale 0 is the no-effect control and ±100 the full control effect
TSHR antag – human thyrotropin receptor antagonism; P16473; TSHR-expressing cells, TSH-stimulated cAMP HTRF, 2 h; active compounds read low; activity change, negative = inhibition, % at 11.5 µM; hit rate 0.2% among 330,000; AID 504810;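 active means activity change below a set negative limit, meaning inhibition stronger than a set level, cut at about -70% in these data; inconclusive means activity change between two set negative limits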; further: on the % scale 0 is the no-effect control and ±100 the full control effect
Target sequence (P16473 whole entry, looked up): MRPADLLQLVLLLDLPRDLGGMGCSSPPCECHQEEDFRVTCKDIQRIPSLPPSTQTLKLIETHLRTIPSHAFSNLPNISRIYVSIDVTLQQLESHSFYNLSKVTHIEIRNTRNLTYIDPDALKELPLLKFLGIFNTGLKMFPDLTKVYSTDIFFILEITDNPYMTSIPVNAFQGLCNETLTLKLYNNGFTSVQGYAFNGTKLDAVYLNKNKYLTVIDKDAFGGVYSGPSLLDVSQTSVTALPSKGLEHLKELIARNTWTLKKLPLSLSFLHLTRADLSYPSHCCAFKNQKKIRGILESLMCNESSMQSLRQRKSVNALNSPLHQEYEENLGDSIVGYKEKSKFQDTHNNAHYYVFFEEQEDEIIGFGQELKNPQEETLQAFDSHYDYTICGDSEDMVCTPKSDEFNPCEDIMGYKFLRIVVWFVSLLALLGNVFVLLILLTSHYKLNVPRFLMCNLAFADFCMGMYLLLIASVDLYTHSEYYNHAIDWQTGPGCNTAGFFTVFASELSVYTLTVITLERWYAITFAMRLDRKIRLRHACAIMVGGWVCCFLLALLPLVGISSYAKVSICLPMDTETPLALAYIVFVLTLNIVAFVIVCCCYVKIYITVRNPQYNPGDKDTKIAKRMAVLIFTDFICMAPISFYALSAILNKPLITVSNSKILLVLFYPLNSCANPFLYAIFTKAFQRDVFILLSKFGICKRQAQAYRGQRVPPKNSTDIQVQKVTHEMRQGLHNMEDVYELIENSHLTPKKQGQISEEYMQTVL
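Antagonism was scored as loss of TSH-driven cAMP in TSHR cells, stimulated with 4nM TSH (EC80) for 2 hours at 37 deg C and detected by homogeneous HTRF competition immunoassay.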
* hit, by the source's call; u = inconclusive; x = no result given; [ ] = remark or other dose.

SMILES	TCR activator	gsp agonist	gsp antag	Pin1 inh	TSHR antag
Cc1ccc(NNC(=O)C(=O)N2CCCCC2)cc1	0.6%[46.1 µM]	11.8%	9.6%	1.1%	12.1
COc1ccccc1CNC(=O)COC(=O)c1ccc(Cl)c(N)c1	-1.7%	-8.6%[15.4 µM]	11.2µM*	-1.8%	2.6
COc1cc(CNn2nnnc2N)cc(Br)c1OCc1c(Cl)cccc1Cl	-0.6%	-2.9%	39.8µM*	4.2%	-7.8
Nc1nc(C2C(=O)CCCC2=O)cs1	-1.2%	u	9.4%	u	0.9
CCC1(CC)NC(=O)N(CC(=O)N2CCN(c3ccccc3F)CC2)C1=O	5.4%	-18.3%	5.0%	-2.8%	2.0
CCCN(CCC)CC(O)Cn1cc(/C=C/C(=O)c2ccccc2)c2ccccc21 (centres undefined)	2.5%	-23.7%	-3.0%	34.5%	10.0
CCC1Oc2ccccc2N(CC(=O)NCCN2C(C)CCCC2C)C1=O (centres undefined)	5.2%	-3.8%	0.2%	-1.4%	-2.8
CN(C)S(=O)(=O)N1CCC(Oc2cccc(C(=O)NC3CCCCC3)c2)CC1	0.3%	8.3%	u	-12.5%	-34.8
COc1cccc(NC(=S)N2CCCN(Cc3ccc(F)cc3)C2)c1	-3.7%	-12.0%	-0.7%	-7.5%	-104.4*
COc1ccc(/C=C(\C#N)C(=O)OCC(=O)NCc2ccccc2)cc1	7.9%[46.1 µM]	18.1%	6.6%	25.0%	4.0
Cc1ccc(S(=O)(=O)NC(=O)N2CCC(C)CC2)cc1	x	x	x	x	-6.3
CC(C)c1ccc(/C=C/C(=O)Nn2cnnc2)cc1	x	x	x	-0.4%	x
O=C1c2ccccc2C(=O)N1CCCCSc1nnnn1-c1ccccc1	6.2%	-46.1%	-5.1%	1.3%	-72.3*
COc1ccc(-c2cc3nc4n(c(=O)c3s2)CCCCC4)cc1	-1.5%	u	-10.7%	-2.7%	-14.8
Cn1cc(C(=O)C(=O)NC2CCCCC2)c2ccccc21	0.0%	26.1%	50.1µM*	-1.5%	-8.8
O=C(O)C[C@H]1c2cc(F)ccc2S(=O)(=O)N1C1CCN(Cc2ccccc2)CC1	-4.1%	-40.8%	13.3%	-14.4%	x
O=[N+]([O-])c1ccc(N/N=C/c2sc(N3CCOCC3)nc2-c2ccccc2)c(S(=O)(=O)Nc2ccccc2Cl)c1	14.2%	-106.6%	3.98µM*	u	-29.8
O=C(OCN1C(=O)c2ccccc2C1=O)c1cc(S(=O)(=O)N2CCOCC2)ccc1F	2.5%	3.16µM*	-0.7%	0.0%	22.3
Cc1ccc(C(=O)O)cc1N1C(=O)c2cccc3c([N+](=O)[O-])ccc(c23)C1=O	-8.5%	-17.2%	-26.2%	u	-73.4*
Cc1cc(OCC(=O)Nc2ccc3oc(-c4ccncc4)nc3c2)ccc1Cl	0.5%	2.5%	50.1µM*	-0.9%	x
COc1ccc(N=c2oc3c(OC)cccc3cc2C(=O)NCc2ccco2)cc1OC	-3.8%	-55.0%	-5.0%	0.3%	23.8
CCCN1CNc2c(c(=O)[nH]c(=S)n2CCc2ccc(Cl)c(Cl)c2)C1	x	x	x	-0.3%	x
COc1cc(-c2ccc3oc(-c4ccsc4)cc(=O)c3c2)cc(OC)c1OC	2.0%	-40.3%	u	20.7%	-24.1
COc1ccc(CNC(=O)C2CCCN2CCc2ccccc2)cc1OC (centres undefined)	3.0%	-4.6%[15.4 µM]	x	-1.4%	0.3
O=C(O)c1ccc(CN2C(=O)c3cccc4c([N+](=O)[O-])ccc(c34)C2=O)cc1	-5.0%	-18.1%[15.4 µM]	-20.2%	u	-39.8
SMILES	TCR activator	gsp agonist	gsp antag	Pin1 inh	TSHR antag
CC(C)C(=O)N1CCN(c2ccc(NC(=O)c3cccs3)cc2Cl)CC1	7.8%	-20.8%	28.2µM*	-1.8%	-10.2
CCC(/C=C1\Sc2ccc(OC)cc2N1CCO)=C\c1sc2ccc(OC)cc2[n+]1CCO	12.6µM*	-91.8%	u	u	3.4
C=COc1ccc(N2C(=O)c3ccccc3OC2C)cc1 (centres undefined)	x	-2.1%[15.4 µM]	-8.7%	-1.6%	-2.0
O=C(NC1CC1)c1cc(-c2ccco2)nc2ccccc12	-2.4%	-0.5%[15.4 µM]	-14.2%	21.3µM*	-4.7
CC(=O)Nc1ccc(Nc2nc(C)nc3c2nnn3Cc2ccccc2Cl)cc1	-4.8%	7.5%	-4.2%	u	-2.8
O=C(Cn1cc(COc2cccc([N+](=O)[O-])c2)nn1)c1ccc(O)cc1	1.2%	x	-8.2%	1.9%	x
C#Cc1cccc(NC(=O)c2ccc3c(c2)C(=O)N(Cc2cccnc2)C3=O)c1	1.2%	33.1%[15.4 µM]	39.8µM*	3.6%	-25.5
O=C(CCc1nc(-c2ccccc2)no1)Nc1cccnc1	-5.3%	-0.9%[15.4 µM]	-9.6%	3.4%	-4.3
